Results filed as inconclusive are left out. Where a call stands in place of a potency, no number is given. Activity calls are given as the source filed them. Calls follow the shape of the full dose curve.
Each compound was assayed against Beta-2 adrenergic receptor (Homo sapiens) (UniProt P07550) (assay: Adrenergic beta2 receptor (ADRB2) small molecule agonists, cell-based qHTS assay (AID 1963593)). Details: CHO-ADRB2 cells, cAMP HTRF, 30 min; series mostly up to 92.4 µM.
Text: National Center for Advancing Translational Sciences [NCATS]
Division of Preclinical Innovation [DPI]
U.S. Environmental Protection Agency [EPA]
National Institutes of Environmental Health Sciences [NIEHS]
National Toxicology Program [NTP]
U.S. Food and Drug Administration [FDA]
Beta adrenergic receptors (Beta-ARs) belong to the G-protein coupled receptor (GPCR) superfamily, includes three subtypes - beta1, beta2, and beta3. Beta1-AR is the predominant receptor subtype expressed in the heart, and beta2-AR is expressed in the kidney, lung, blood vessel and in the heart, and beta3 is found in the adipocytes. Beta1 and 2 ARs couple to Gs protein and elevate cyclic adenosine mono phosphate (cAMP), which activates protein kinase A and leads to the downstream signaling responsible for the physiological actions. Beta-AR agonists or antagonists are the most prescribed therapeutic agents for heart failure and asthma, and these were one of the first target receptors for the rational drug design. Tox21 10K compound library was screened using the cAMP-Gs dynamic assay (Cisbio Bioassays, Shelton, CT) to identify agonists/antagonists of the Gs-coupled human adrenergic, beta2 receptor (ADRB2) in the CHO-ADRB2 cell line (Codex BioSolutions, Inc. Gaithersburg, MD), which stably over-expresses ADRB2. The principle of cAMP-Gs dynamic assay is based on HTRF technology, which facilitates the fluorescence resonance energy transfer (FRET) between donor Europium cryptate and acceptor d2-labeled cAMP. The cAMP generated within cells competes with the red acceptor, d2-labled cAMP, for binding to the monoclonal anti-cAMP-cryptate (Europium donor). An increase in intracellular cAMP leads to the disruption of FRET signal, and the signal is inversely proportional to the cAMP concentration. Isoproterenol HCl (Sigma-Aldrich, St. Louis, MO) was used as a positive control in the screening.
Tox21 Assay Protocol Summary:
CHO-ADRB2 cells were dispensed at 1,000/well in 4uL assay medium into white/solid 1536-well plates (Greiner Bio-One North America Inc., Monroe, NC) using a Multidrop Combi dispenser (ThermoFisher Scientific, Waltham, MA). The assay plates were incubated at 37C and 5% CO2 for an overnight (18-20hr). Then positive control and test compounds dissolved in DMSO were transferred to the assay plates at 23nL using a Pintool station (Wako, San Diego, CA). Following the compound and positive control transfer, 1uL stimulation mix containing 100uM IBMX and 25uM Ro-20-1724 was added to each well of the assay plates using BioRAPTR Flying Reagent Dispenser (FRD, Beckman Coulter, Brea, CA). The assay plates were incubated at room temperature for 0.5hr. Then 2.5ul each d2-labled cAMP and anti-cAMP-cryptate solutions were added separately to each well of the assay plates using an FRD and the assay plates were incubated at room temperature for 1hr.

Beta-2 adrenergic receptor (Homo sapiens), sequence (P07550 whole entry, looked up): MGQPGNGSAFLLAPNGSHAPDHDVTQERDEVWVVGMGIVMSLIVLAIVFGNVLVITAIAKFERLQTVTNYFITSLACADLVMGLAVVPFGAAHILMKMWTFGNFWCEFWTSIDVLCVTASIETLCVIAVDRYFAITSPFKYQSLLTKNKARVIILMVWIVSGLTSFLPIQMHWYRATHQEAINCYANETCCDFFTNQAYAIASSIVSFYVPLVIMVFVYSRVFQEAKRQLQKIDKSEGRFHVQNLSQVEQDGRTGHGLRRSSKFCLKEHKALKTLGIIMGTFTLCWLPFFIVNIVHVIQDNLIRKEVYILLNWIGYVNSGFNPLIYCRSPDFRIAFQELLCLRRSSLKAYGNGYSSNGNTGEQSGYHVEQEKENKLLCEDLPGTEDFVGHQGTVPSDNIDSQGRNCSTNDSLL

| Structure (SMILES) | Potency |
| --- | --- |
| CC(C)CCCCCOC(=O)c1ccccc1C(=O)OCCCCCC(C)C | inactive |
| CCCCc1c(C)nc(NCC)[nH]c1=O | inactive |
| Nc1cnn(-c2ccccc2)c(=O)c1Cl | inactive |
| CCCN(CCC)c1c([N+](=O)[O-])cc(C(C)C)cc1[N+](=O)[O-] | inactive |
| CNC(=O)Oc1cccc2c1OC(C)(C)C2 | inactive |
| COC(=O)c1sccc1S(=O)(=O)NC(=O)Nc1nc(C)nc(OC)n1 | inactive |
| OCCSSCCO | inactive |
| CCCCCCCCCl | inactive |
| O=C(O)C(F)(F)C(F)(F)C(F)(F)C(F)(F)C(F)(F)C(F)(F)F | inactive |
| Cc1cccc([N+](=O)[O-])c1 | inactive |
| N#Cc1ccc(Cl)cc1 | inactive |
| CC[N+]1(CC)CCC(OC(=O)C(O)(c2ccccc2)c2ccccc2)C1 (stereo not given) | inactive |
| CC(C)=CC1C(C(=O)OCN2C(=O)C3=C(CCCC3)C2=O)C1(C)C (stereo not given) | inactive |
| COP(=O)(OC)C(O)C(Cl)(Cl)Cl (stereo not given) | inactive |
| Nc1ccccc1C(=O)OCCc1ccccc1 | inactive |
| O=[N+]([O-])CCO | inactive |
| Nc1ccc(Cl)cc1 | inactive |
| Oc1ccccc1-c1ccccc1 | inactive |
| Cc1ccc2c(c1N)C(=O)c1ccccc1C2=O | inactive |
| CCCCN(CCCC)N=O | inactive |

| Structure (SMILES) | Potency |
| --- | --- |
| C[C@@H]1O[C@@H](O[C@H]2C[C@@H](O)[C@]3(CO)[C@H]4[C@H](O)C[C@]5(C)[C@@H](C6=CC(=O)OC6)CC[C@]5(O)[C@@H]4CC[C@]3(O)C2)[C@H](O)[C@H](O)[C@H]1O | inactive |
| CN1CC[C@]23c4c5ccc(O)c4O[C@H]2[C@@H](O)CC[C@H]3[C@H]1C5 | inactive |
| CCCC(C)(COC(N)=O)COC(=O)NC(C)C (stereo not given) | inactive |
| Cl[C@H]1OCCO[C@@H]1Cl | inactive |
| CCC[CH2][Sn]([Cl])([Cl])[CH2]CCC | inactive |
| COC(=O)c1ccc(CBr)cc1 | inactive |
| C1CC2OC2CC1C1CO1 (stereo not given) | inactive |
| C=CCN=C=S | inactive |
| COc1nc(NC(C)C)nc(NC(C)C)n1 | inactive |
| CC1OC(C)OC(C)O1 (stereo not given) | inactive |
| CCCC1COC(Cn2cncn2)(c2ccc(Cl)cc2Cl)O1 (stereo not given) | inactive |
| CCOC(=O)CC(SP(=S)(OC)OC)C(=O)OCC (stereo not given) | inactive |
| CN(C)[C@@H]1C(=O)C(C(N)=O)=C(O)[C@@]2(O)C(=O)C3=C(O)c4c(O)cccc4[C@@](C)(O)[C@H]3C[C@@H]12 | inactive |
| COC(=O)NS(=O)(=O)c1ccc(N)cc1 | inactive |
| CCOC(=O)C1(c2ccccc2)CCN(CCC(C#N)(c2ccccc2)c2ccccc2)CC1 | inactive |
| CCCC[N+]1(C)CCCC1 | inactive |
| N#Cc1ccccn1 | inactive |
| CCn1cc[n+](C)c1C | inactive |
| C=CCN1CC[C@]23CCCC[C@H]2[C@H]1Cc1ccc(O)cc13 | inactive |
| O=P1(NCCCl)OCCCN1CCCl (stereo not given) | inactive |
